Measured values as given in PubChem BioAssay AID1159580 (chemical genetic matrix, 2015).
Several values for one entry are separate records, joined by “and”; a condition that tells them apart may be missing. Equal entries are not always repeated. Hit rate of the full screen: of about 5,500 compounds, about 2,000 (36%) were called active. Roughly 18% stayed inconclusive and do not appear here. Rule as the data show it: active = normalized growth mostly below about 0.91 (no sharp cut-off); inconclusive = no clear call, values can overlap the other calls; inactive = mostly above about 0.92. The list shows a part of the results.

Test: chemical genetic growth profiling, strain panel (AID 1159580);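 also: tested at 20 µM; growth read once vehicle control cultures reached saturation at 30 °C; 1 = growth at the plate median or of vehicle wells; lower values mean less growth of the strain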
Settings: S. cerevisiae deletion strains, growth OD

Measured: normalized growth

CNC[C@@H](O)c1ccc(O)c(O)c1
inactive: locus YAL013W, strain DEP1, stronger effect = lower value 0.993 | locus YAL021C, strain ccr4, stronger effect = lower value 1 | locus YAL026C, strain drs2, stronger effect = lower value 0.984 | locus YAL030W, strain snc1, stronger effect = lower value 1 | locus YBL061C, strain skt5, stronger effect = lower value 1 | locus YBR009C, strain hhf1, stronger effect = lower value 0.997 | locus YBR021W, strain FUR4, stronger effect = lower value 1.02 | locus YBR023C, strain chs3, stronger effect = lower value 1.01 | locus YBR171W, strain sec66, stronger effect = lower value 1 | locus YBR229C, strain ROT2, stronger effect = lower value 0.96 | locus YBR231C, strain swc5, stronger effect = lower value 0.991 | locus YBR279W, strain paf1, stronger effect = lower value 1 | locus YCL011C, strain gbp2, stronger effect = lower value 1.02 | locus YCL016C, strain dcc1, stronger effect = lower value 1.02 | locus YCL029C, strain bik1, stronger effect = lower value 0.984 | locus YCL061C, strain MRC1, stronger effect = lower value 1.01 | locus YCL069W, strain vba3, stronger effect = lower value 1.01 | locus YCR088W, strain abp1, stronger effect = lower value 1.01 | locus YDL005C, strain med2, stronger effect = lower value 0.997 | locus YDL035C, strain GPR1, stronger effect = lower value 0.981 | locus YDL040C, strain nat1, stronger effect = lower value 1 | locus YDL074C, strain BRE1, stronger effect = lower value 0.984 | locus YDL101C, strain DUN1, stronger effect = lower value 0.986 | locus YDL185W, strain tfp1, stronger effect = lower value 0.966 | locus YDL192W, strain arf1, stronger effect = lower value 0.979 | locus YDR001C, strain nth1, stronger effect = lower value 1.01 | locus YDR069C, strain doa4, stronger effect = lower value 0.989 | locus YDR101C, strain arx1, stronger effect = lower value 0.982 | locus YDR137W, strain rgp1, stronger effect = lower value 1.03 | locus YDR159W, strain sac3, stronger effect = lower value 1 | locus YDR162C, strain NBP2, stronger effect = lower value 0.977 | locus YDR195W, strain ref2 0.989 | locus YDR297W, strain sur2, stronger effect = lower value 0.995 | locus YDR318W, strain mcm21, stronger effect = lower value 0.983 | locus YDR334W, strain swr1, stronger effect = lower value 0.993 | locus YDR335W, strain msn5, stronger effect = lower value 1 | locus YDR388W, stronger effect = lower value 0.99 | locus YDR392W, strain spt3, stronger effect = lower value 0.93 | locus YDR502C, strain sam2, stronger effect = lower value 0.996 | locus YEL003W, strain gim4, stronger effect = lower value 1 | locus YEL037C, strain rad23, stronger effect = lower value 1 | locus YEL061C, strain CIN8 (second series), stronger effect = lower value 1.01 | locus YEL061C, strain CIN8, stronger effect = lower value 0.978 | locus YER015W, strain faa2, stronger effect = lower value 1.01 | locus YER016W, strain bim1, stronger effect = lower value 1.01 | locus YER110C, stronger effect = lower value 0.984 | locus YER111C, strain swi4, stronger effect = lower value 1.02 | locus YER155C, strain BEM2 (second series), stronger effect = lower value 0.988 | locus YER155C, strain BEM2, stronger effect = lower value 1 | locus YER167W, strain BCK2, stronger effect = lower value 1.01 | locus YFR010W, strain ubp6, stronger effect = lower value 0.993 | locus YGL078C, strain dbp3, stronger effect = lower value 0.993 | locus YGL086W, strain mad1, stronger effect = lower value 0.977 | locus YGL167C, strain pmr1, stronger effect = lower value 1 | locus YGL173C, strain kem1, stronger effect = lower value 1 | locus YGL227W, strain vid30, stronger effect = lower value 1 | locus YGL240W, strain doc1, stronger effect = lower value 0.989 | locus YGL248W, strain PDE1, stronger effect = lower value 1 | locus YGL253W, strain hxk2, stronger effect = lower value 1.01 | locus YGR135W, strain pre9, stronger effect = lower value 1.04 | locus YGR229C, strain SMI1, stronger effect = lower value 0.99 | locus YGR252W, strain gcn5, stronger effect = lower value 1.02 | locus YHR013C, strain ard1, stronger effect = lower value 1.04 | locus YHR027C, strain rpn1, stronger effect = lower value 1.01 | locus YHR030C, strain SLT2, stronger effect = lower value 0.999 and 1.05 | locus YHR079C, strain IRE1 (second series), stronger effect = lower value 0.951 | locus YHR079C, strain IRE1, stronger effect = lower value 1.04 | locus YHR094C, strain hxt1, stronger effect = lower value 0.977 | locus YHR129C, strain ARP1, stronger effect = lower value 0.999 | locus YHR142W, strain chs7, stronger effect = lower value 1.02 | locus YHR200W, strain rpn10, stronger effect = lower value 0.97 | locus YIL066C, strain RNR3, stronger effect = lower value 0.986 | locus YIL073C, strain SPO22, stronger effect = lower value 1.02 | locus YIL125W, strain kgd1, stronger effect = lower value 0.983 | locus YIR030C, strain dcg1, stronger effect = lower value 0.999 | locus YJL092W, strain hpr5, stronger effect = lower value 1.01 | locus YJL095W, strain BCK1 (second series), stronger effect = lower value 1.01 | locus YJL095W, strain BCK1, stronger effect = lower value 1.03 and 1.07 | locus YJL115W, strain asf1, stronger effect = lower value 0.996 | locus YJL129C, strain trk1, stronger effect = lower value 1 | locus YJL134W, strain LCB3, stronger effect = lower value 0.993 | locus YJL154C, strain vps35, stronger effect = lower value 1 | locus YJL164C, strain tpk1, stronger effect = lower value 0.995 | locus YJL166W, strain qcr8, stronger effect = lower value 1.01 | locus YJL168C, strain set2, stronger effect = lower value 0.987 | locus YJL187C, strain SWE1 (second series), stronger effect = lower value 0.981 | locus YJL187C, strain SWE1, stronger effect = lower value 1 | locus YJR043C, strain POL32, stronger effect = lower value 0.978 | locus YJR066W, strain TOR1, stronger effect = lower value 0.985 | locus YJR075W, strain HOC1, stronger effect = lower value 0.994 | locus YKL009W, strain mrt4, stronger effect = lower value 0.986 | locus YKL068W, stronger effect = lower value 0.977 | locus YKL085W, strain MDH1 (second series), stronger effect = lower value 0.996 | locus YKL085W, strain MDH1, stronger effect = lower value 0.996 | locus YKL160W, strain elf1, stronger effect = lower value 1.03 | locus YKR001C, strain vps1, stronger effect = lower value 0.982 | locus YKR026C, strain gcn3, stronger effect = lower value 1 | locus YKR091W, strain srl3, stronger effect = lower value 1.01 | locus YLL001W, strain dnm1, stronger effect = lower value 1.01 | locus YLL026W, stronger effect = lower value 1 | locus YLL041C, strain sdh2, stronger effect = lower value 1 | locus YLR027C, strain aat2, stronger effect = lower value 1 | locus YLR039C, strain RIC1, stronger effect = lower value 1.03 | locus YLR058C, strain SHM2, stronger effect = lower value 0.984 | locus YLR102C, strain apc9, stronger effect = lower value 0.968 | locus YLR113W, strain HOG1, stronger effect = lower value 1.08 | locus YLR221C, strain rsa3, stronger effect = lower value 1.02 | locus YLR258W, strain gsy2, stronger effect = lower value 1.02 | locus YLR262C, strain YPT6 (second series), stronger effect = lower value 1 | locus YLR262C, strain YPT6, stronger effect = lower value 0.947 | locus YLR268W, strain sec22, stronger effect = lower value 0.972 | locus YLR320W, strain mms22, stronger effect = lower value 1.03 | locus YLR330W, strain CHS5, stronger effect = lower value 0.992 | locus YLR342W, strain FKS1 (second series), stronger effect = lower value 0.999 | locus YLR342W, strain FKS1, stronger effect = lower value 1.01 | locus YLR357W, strain rsc2, stronger effect = lower value 0.957 | locus YLR370C, strain arc18, stronger effect = lower value 1.01 | locus YLR371W, strain rom2, stronger effect = lower value 0.983 | locus YLR384C, strain iki3, stronger effect = lower value 0.999 | locus YLR418C, strain cdc73, stronger effect = lower value 0.996 | locus YML016C, strain PPZ1, stronger effect = lower value 0.994 | locus YML032C, strain rad52, stronger effect = lower value 0.997 | locus YML120C, strain ndi1, stronger effect = lower value 1.03 | locus YML124C, strain tub3, stronger effect = lower value 0.983 | locus YMR058W, strain fet3, stronger effect = lower value 1 | locus YMR078C, strain ctf18, stronger effect = lower value 0.99 | locus YMR125W, strain sto1, stronger effect = lower value 0.991 | locus YMR129W, stronger effect = lower value 1.01 | locus YMR205C, strain PFK2, stronger effect = lower value 1.04 | locus YMR223W, strain ubp8, stronger effect = lower value 1.02 | locus YMR231W, strain pep5, stronger effect = lower value 0.999 | locus YMR263W, strain SAP30, stronger effect = lower value 0.995 | locus YMR307W, strain GAS1, stronger effect = lower value 1.05 | locus YNL067W, strain RPL9B, stronger effect = lower value 0.992 | locus YNL071W, strain lat1, stronger effect = lower value 1.02 | locus YNL153C, strain GIM3, stronger effect = lower value 0.993 | locus YNL183C, strain NPR1, stronger effect = lower value 0.99 | locus YNL209W, strain ssb2, stronger effect = lower value 1 | locus YNL233W, strain BNI4, stronger effect = lower value 0.999 | locus YNL248C, strain rpa49, stronger effect = lower value 1.02 | locus YNL250W, strain rad50, stronger effect = lower value 0.96 | locus YNL271C, strain bni1, stronger effect = lower value 0.988 | locus YNL298W, strain CLA4, stronger effect = lower value 0.979 | locus YNL307C, strain MCK1, stronger effect = lower value 0.905 | locus YNL322C, strain KRE1 (second series), stronger effect = lower value 1.02 | locus YNL322C, strain KRE1, stronger effect = lower value 1 | locus YNR049C, strain mso1, stronger effect = lower value 1 | locus YNR052C, strain pop2, stronger effect = lower value 0.984 | locus YOL012C, strain htz1 0.8 | locus YOL147C, strain pex11, stronger effect = lower value 0.989 | locus YOR001W, strain rrp6, stronger effect = lower value 1.01 | locus YOR061W, strain CKA2, stronger effect = lower value 0.967 | locus YOR069W, strain VPS5, stronger effect = lower value 0.991 | locus YOR070C, strain gyp1, stronger effect = lower value 1 | locus YOR080W, strain dia2, stronger effect = lower value 0.997 | locus YOR083W, strain WHI5, stronger effect = lower value 1.03 | locus YOR106W, strain vam3, stronger effect = lower value 1.02 | locus YOR136W, strain idh2, stronger effect = lower value 0.965 | locus YOR144C, strain elg1, stronger effect = lower value 0.986 | locus YOR184W, strain ser1, stronger effect = lower value 0.982 | locus YOR231W, strain MKK1, stronger effect = lower value 1.07 | locus YOR265W, strain rbl2, stronger effect = lower value 1 | locus YOR270C, strain vph1, stronger effect = lower value 1.05 | locus YOR290C, strain snf2, stronger effect = lower value 0.955 | locus YOR316C, strain cot1, stronger effect = lower value 0.966 | locus YPL051W, strain arl3, stronger effect = lower value 0.998 | locus YPL055C, strain LGE1, stronger effect = lower value 1.02 | locus YPL078C, strain atp4, stronger effect = lower value 1.01 | locus YPL106C, strain sse1, stronger effect = lower value 0.984 | locus YPL240C, strain hsp82, stronger effect = lower value 1.01 | locus YPL256C, strain CLN2, stronger effect = lower value 1.03 | locus YPR119W, strain clb2, stronger effect = lower value 0.968 | locus YPR141C, strain kar3, stronger effect = lower value 0.975 | locus YPR163C, strain tif3, stronger effect = lower value 0.986 | locus YPR167C, strain met16, stronger effect = lower value 0.989 | strain wtn01, stronger effect = lower value 1
